Compound activity from PubChem BioAssay.
Most compounds without a hit are left out; they make up all but 17% or so of the library.
DT40 TDP1 no CPT – qHTS for Inhibitors of human tyrosyl-DNA phosphodiesterase 1 (TDP1): qHTS in cells in absence of CPT; AID 686978, 2013; Potency, µM (top dose mostly 46.2 µM), for the others: at the top dose activity change, negative = growth inhibition, actives largely listed as inhibitors; DT40 Tdp1-/- hTDP1 cells, no CPT, ATP luminescence, 48 h; 420,000 tested, 15% active; also: % is scaled to controls: 0 for no effect and ±100 for the full control effect; nearly all actives have a fitted effect of over 55% in size
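Growth kinetics read by CellTiter-Glo luminescence after ≥48 hr at 37 °C. Cells: DT40 Tdp1-/- stably carrying human TDP1, 400 per well, compound exposure in the absence of CPT (DMSO vehicle).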
HepG2 tox – kills HepG2 cells in TGF-b inhibitor counter-screen | HepG2 CAGA-GFP viability, ATP luminescence, 18 h | 410,000 tested, 0.76% active | AID 588856 | Potency, µM (series often up to 46.1 µM), inactives show at the highest dose activity change, negative = cytotoxicity, usual class: cytotoxic
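CellTiter-Glo luminescence gave cytotoxicity after 18 hours at 37 degrees C. The cells were HepG2 CAGA-GFP in 1% FBS DMEM, stimulated with 500 pg/mL TGF-beta after compound addition. %Activity was normalised to no-cell wells (complete cell-killing) and DMSO (no toxicity), and curves were fitted and classified.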
DT40 TDP1 CPT – growth inhibition of DT40 Tdp1-/-;hTDP1 cells with camptothecin (screen for TDP1 inhibitors). chicken DT40 Tdp1-/-;hTDP1 cells + 20 nM CPT, ATP luminescence, 48 h. Potency, µM (series often up to 46.2 µM), for the others: top-dose activity change, negative = growth inhibition, hits mostly inhibitors. 420,000 tested, 12% active; also: % is scaled to controls: 0 for no effect and ±100 for the full control effect; nearly all actives have a fitted effect of over 55% in size
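Chicken DT40 Tdp1-/- cells stably complemented with human TDP1 were seeded at 400 cells/well in medium containing 20 nM camptothecin, exposed to pin-transferred compounds, and grown at 37 °C for at least 48 hr. Viability was read as ATP luminescence.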
ATXN2 expr inh – reduces ATXN2 reporter expression in HEK-293 cells. HEK-293 ATXN2-luciferase reporter, luminescence, 24 h. Potency, µM (series often up to 57 µM), for the others: top-dose activity change, negative = inhibition, usual class: inhibitors. 360,000 tested, 0.72% active. AID 1745845; also: % is scaled to controls: 0 for no effect and ±100 for the full control effect; nearly all actives have a fitted effect of over 55% in size
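qHTS (up to 57 uM final) was run with 24 h compound exposure of reporter cells at 37 °C. Each well was multiplexed: SteadyGlo luminescence measured ATXN2-luciferase expression after a fluorogenic Gly-Phe-AFC viability readout (25 uM final).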
TGFb inhibitor – blocks TGF-b signaling | 410,000 tested, 1.2% active | Potency, µM (series often up to 46.1 µM), inactives show top-dose activity, negative = inhibition, usual class: inhibitors | HepG2 CAGA-GFP TGF-b/SMAD3 reporter, GFP fluorescence, 18 h; TGF-beta stimulated, 500 pg/mL final; also: % is scaled to controls: 0 for no effect and ±100 for the full control effect; nearly all actives have a fitted effect of over 65% in size
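Inhibition of TGF-beta-driven CAGA-GFP reporter expression in HEPG2 cells is measured by cellular GFP fluorescence after 18 h stimulation with 500 pg/mL recombinant TGF-beta in 1% FBS medium at 37 degrees C.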
ATXN viability – viability counter-screen for ATXN expression inhibitors | S2 cells (HEK-293 line with an ATXN2-luciferase reporter) viability, CellTiter-Fluor protease fluorescence, 24 h | 400,000 tested, 0.49% active | Potency, µM (titrated, usually from 56.7 µM), most hits filed as cytotoxic; also: nearly all actives have a fitted effect of over 40% in size
* hit, by the source's call; i = inactive; ? = inconclusive; nt = no result given; ! = repeats disagree; [ ] = dose if it differs, or a comment. Calls follow the shape of the dose curve; as a rule, active = well fitted curve in the direction sought with a large enough effect; inconclusive = small, poorly fitted or top-dose-only effect, or another doubt; inactive = no such curve, though single readings can be large; an effect the other way counts as inactive or inconclusive. Potency is read from the fitted curve at half-maximal effect.

SMILES | DT40 TDP1 no CPT | HepG2 tox | DT40 TDP1 CPT | ATXN2 expr inh | TGFb inhibitor | ATXN viability
COC(=O)C1=C(c2cccc(OCc3ccccc3)c2)C[C@@H]2CC[C@H]1N2C(=O)NCc1cccc(F)c1 | ? | -2.9% | ? | -22.0% | ? | i
COc1ccc(CN2CCN(C(=O)COc3ccc4ccccc4c3)CC2)c(OC)c1 | ? | -16.3% | ? | -28.7% | -29.2% | i
Oc1c(Br)cc(-c2ccccc2)cc1Br | -23.3% | 3.4% | -9.6% | -11.2% | 3.9% | i
Cc1ccc2c(n1)Oc1ccc(C(C)C(=O)OCC(=O)N(C)C)cc1C2 (configuration not stated) | ? | nt | ? | 31.6% | nt | i
Cc1ccc(CNC(=O)c2ccc(Nc3nc4ccccc4n4nnnc34)cc2)cc1 | 14.6µM* | -4.9% | ? | 3.7% | -2.7% | i
C[C@@H]1CNC(=O)c2c(C(=O)Nc3cccc(Cl)c3)ncn21 | 20.6µM* | -7.7% | 20.6µM* | -12.4% | ? | ?
Cn1cc(C2=C(c3cn(C4CCN(Cc5ccccn5)CC4)c4ccccc34)C(=O)NC2=O)c2ccccc21 | -5.3% | nt | 4.9% | ? | nt | i
O=C(NP(=O)(N1CC1)N1CC1)c1cc(I)ccc1I | 2.31µM* | -23.1% | 1.46µM* | -7.1% | -20.0% | i
C[C@H]1CNC(=O)c2c(C(=O)Nc3ccc(CNC(=O)OC(C)(C)C)cc3)ncn21 | 9.2µM* | -8.7% | 14.6µM* | ? | -32.6% | ?
COc1ccc(/C=C/C(=O)Nc2ccc(C)cc2)cc1 | ? | -2.1% | -24.4% | 9.1% | 2.2% | i
O=C(NCc1ccc(Cl)cc1)C(=O)NCC(c1cccnc1)N1CCN(c2ccccc2)CC1 (configuration not stated) | 7.31µM* | -18.3% | 9.2µM* | 2.7% | 2.6% | i
CCS(=O)CCSP(=O)(OC)OC (configuration not stated) | -5.2% | nt | 11.6% | nt | nt | nt
CC(CNC(=O)c1ccc(CSc2nc3ccncc3n2Cc2ccc(F)cc2)cc1)c1ccccc1 (configuration not stated) | ? | -23.2% | 11.8% | -25.6% | ? | ?
COc1ccc(OC)c([C@@H](O)[C@H](C)N)c1 | -15.0% | nt | -26.2% | nt | nt | nt
COC(=O)C1=C(c2ccc(F)cc2OCc2ccccc2)C[C@@H]2CC[C@H]1N2C(=O)N1CCC(O)(c2ccc(Cl)cc2)CC1 | 23.1µM* | -19.1% | ? | -17.9% | -24.7% | ?
COCCO[C@H]1CC[C@@]2(C)C(=CCC3C2CC[C@@]2(C)C3CC[C@]2(C)O)C1 (some centres not stated) | 11.6µM* | -25.6% | ? | -14.7% | 39.0% | i
CC(=O)c1ccc2c(c1)C1C(Cl)C(Sc3ccccc3[N+](=O)[O-])CC1C(c1ccccc1[N+](=O)[O-])N2 (configuration not stated) | 13µM* | 1.1% | 10.3µM* | -7.1% | -3.0% | i
Cc1cccc(NC(=O)c2ncn3c2C(=O)NC[C@@H]3C)c1 | ? | -34.7% | -4.3% | 3.3% | -25.5% | i
COc1ccc(N2CCN(C(=O)C3CCCN(S(=O)(=O)c4ccc5c(c4)CCCN5C(C)=O)C3)CC2)cc1 (configuration not stated) | 2.31µM* | -21.4% | 4.11µM* | nt | ? | nt
Cc1ccc(C)c(N2CCN(C(=O)CCNS(=O)(=O)c3ccc4c(c3)oc(=O)n4C)CC2)c1 | ? | -3.1% | ? | -10.1% | -5.3% | i
O=P(Oc1ccccc1)(Oc1ccccc1)N1CCN(c2ccc(F)cc2)CC1 | ? | 6.0% | ? | -19.0% | ? | i
COC(=O)c1cc(NC(=O)Cn2nc(-c3ccccc3)c3c(c2=O)CCCC3)cc(C(=O)OC)c1 | 18.4µM* | -12.8% | ? | -5.5% | ? | i
CN1CC(C(=O)c2cccc(C(F)(F)F)c2)C(c2ccc(Cl)cc2)C1 (configuration not stated) | ? | -46.5% | 23.1µM* | -13.7% | -6.6% | i
CC(C)N[C@@H]1CCn2c(=O)[nH]c3cccc(c32)[C@@H]1O | nt | nt | nt | 4.5% | nt | nt
NP(=O)(OCCCc1ccccc1)Oc1ccccc1 (configuration not stated) | -20.3% | -2.9% | -17.8% | 5.5% | -7.2% | i
SMILES | DT40 TDP1 no CPT | HepG2 tox | DT40 TDP1 CPT | ATXN2 expr inh | TGFb inhibitor | ATXN viability
Cc1ccc(N2C(=O)CC(=O)NC2=O)c(C)c1 | -16.9% | -43.1% | 9.6% | nt | -0.7% | i
CN(C)c1ccccc1 | 15.7% | -19.7% | 2.0% | nt | -13.0% | i
O=C(Nc1c(F)cc(F)cc1F)c1cccn(Cc2ccccc2)c1=O | ? | -17.4% | 6.0% | 19.2% | -20.7% | i
CCN1C[C@]2(COC(=O)c3ccccc3N3C(=O)CC(C)C3=O)CC[C@H](OC)[C@@]34C5C[C@@H]6[C@@H](OC)C[C@@](O)(C5[C@H]6OC)[C@](O)([C@@H](OC)C23)[C@@H]14 (some centres not stated) | 13.6% | nt | 4.2% | nt | nt | nt
Brc1ccc(-[n+]2c(-c3ccccc3)cc(-c3ccccc3)cc2-c2ccccc2)cc1 | 2.59µM* | -38.8% | 10.3µM* | ? | ? | ?
CCCN(CC#CCO)CCC | -1.8% | 7.7% | -7.0% | -9.4% | -1.5% | i
CC(=O)O[C@H]1C(=O)[C@@]2(C)C([C@H](OC(=O)c3ccccc3)[C@]3(O)C[C@H](O)C(C)=C1C3(C)C)[C@]1(OC(C)=O)CO[C@@H]1C[C@H]2O (some centres not stated) | 5.8µM* | 1.6% | 7.31µM* | -0.5% | 0.8% | ?
Cc1ccc(CNC(=O)C(=O)NCC(c2cccnc2)N2CCN(c3ccc(F)cc3)CC2)cc1 (configuration not stated) | 3.26µM* | 4.2% | 4.11µM* | ? | 7.4% | i
Cc1ccc(Cn2cccc(C(=O)Nc3ccc4c(c3)OCCO4)c2=O)cc1 | 16.4µM* | -21.5% | 20.6µM* | 24.6% | ? | i
CCCCCN=C(N)N/N=C/c1c[nH]c2ccc(OC)cc12 | 2.59µM* | 15.8µM* | 2.91µM* | 5.62µM*! | ? | 17.8µM*
CCN1CCN(C(=O)COc2ccc3c(c2)C(=O)CC2(CCN(C(C)=O)CC2)O3)CC1 | ? | -44.3% | -9.9% | 3.9% | 2.3% | i
CC(C)(C)c1o[nH]c(=O)c1C[C@H](N)C(=O)O | -4.7% | nt | 5.5% | nt | nt | nt
O=[N+]([O-])/N=C1\NCCN1Cc1ccc(Cl)nc1 | 6.68µM* | nt | 8.41µM*! | 7.8% | nt | i
COC(=O)C(O)(c1ccc(N(C)C(=O)c2cccs2)cc1)C(F)(F)F (configuration not stated) | ? | -29.2% | 3.26µM* | -34.1% | -26.1% | ?
O=C1Nc2cc(Cl)c(Cl)cc2N2CCNC[C@H]12 | ? | nt | -31.2% | nt | nt | nt
Cc1cccc(C(C)c2cnc[nH]2)c1C (configuration not stated) | ? | nt | 26.6µM* | nt | nt | nt
